Laboratory results reported in paper PMC7862700, “An all-to-all approach to the identification of sequence-specific readers for epigenetic DNA modifications on cytosine”.

What was measured:
Assay in all cases: DAPPL (digital affinity profiling via proximity ligation, sequencing); 10 mM Tris-HCl pH 7.5, 50 mM NaCl, 1 mM DTT, 4% glycerol, room temperature, 30 min; GST-TFs on glutathione beads, 16-mer random dsDNA library, 0.1% formaldehyde crosslink after washing; high values mean tight binding
Details in all cases: protein: recombinant; tags: N-terminal GST; dsDNA, one strand shown
FLI1 = biological target: T1, FLI1 (Homo sapiens, UniProt Q01543 1-452)
T1 sequence: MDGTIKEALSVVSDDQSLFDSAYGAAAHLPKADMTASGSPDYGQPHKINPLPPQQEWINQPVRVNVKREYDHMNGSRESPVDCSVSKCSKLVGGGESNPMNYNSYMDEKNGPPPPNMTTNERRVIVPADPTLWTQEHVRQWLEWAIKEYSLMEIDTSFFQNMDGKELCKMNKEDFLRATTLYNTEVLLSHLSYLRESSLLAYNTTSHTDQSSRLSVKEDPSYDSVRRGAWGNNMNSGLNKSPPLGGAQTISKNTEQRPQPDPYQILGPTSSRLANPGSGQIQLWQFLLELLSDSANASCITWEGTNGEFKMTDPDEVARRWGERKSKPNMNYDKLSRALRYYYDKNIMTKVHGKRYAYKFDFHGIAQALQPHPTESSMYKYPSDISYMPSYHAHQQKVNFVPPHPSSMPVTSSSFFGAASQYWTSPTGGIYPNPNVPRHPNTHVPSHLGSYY
Outline: (§1)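 Pools were built from human transcription factors expressed in yeast as GST fusions, captured on glutathione beads and DNA-barcoded, along with a tag-only sample. Incubation with 200 nmole of a 16-mer random double-stranded DNA library lasted 30 min at room temperature in Tris/NaCl/DTT/glycerol buffer, and was followed by washing, 0.1% formaldehyde crosslinking, proximity ligation, PCR amplification and Illumina NextSeq500 sequencing. Binding signal is the quotient of each hexamer's read frequency for a factor and its frequency for the tag-only sample.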

ELK1 = biological target: T2, ELK1 (Homo sapiens, UniProt P19419 1-428)
T2 sequence: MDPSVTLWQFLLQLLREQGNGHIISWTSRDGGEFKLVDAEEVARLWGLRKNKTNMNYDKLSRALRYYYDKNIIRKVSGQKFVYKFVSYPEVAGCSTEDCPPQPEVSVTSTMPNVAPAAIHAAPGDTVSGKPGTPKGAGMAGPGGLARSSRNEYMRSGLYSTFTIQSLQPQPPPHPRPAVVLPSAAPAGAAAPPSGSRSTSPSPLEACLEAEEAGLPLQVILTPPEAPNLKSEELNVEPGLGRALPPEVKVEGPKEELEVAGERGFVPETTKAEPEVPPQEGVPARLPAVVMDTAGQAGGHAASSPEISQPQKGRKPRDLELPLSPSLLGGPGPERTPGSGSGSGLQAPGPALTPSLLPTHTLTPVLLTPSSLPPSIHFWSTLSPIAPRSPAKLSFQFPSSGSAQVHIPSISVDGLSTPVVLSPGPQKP
Outline: as §1

GABPA = biological target: T3, GABPA (Homo sapiens, UniProt Q06546 1-454)
T3 sequence: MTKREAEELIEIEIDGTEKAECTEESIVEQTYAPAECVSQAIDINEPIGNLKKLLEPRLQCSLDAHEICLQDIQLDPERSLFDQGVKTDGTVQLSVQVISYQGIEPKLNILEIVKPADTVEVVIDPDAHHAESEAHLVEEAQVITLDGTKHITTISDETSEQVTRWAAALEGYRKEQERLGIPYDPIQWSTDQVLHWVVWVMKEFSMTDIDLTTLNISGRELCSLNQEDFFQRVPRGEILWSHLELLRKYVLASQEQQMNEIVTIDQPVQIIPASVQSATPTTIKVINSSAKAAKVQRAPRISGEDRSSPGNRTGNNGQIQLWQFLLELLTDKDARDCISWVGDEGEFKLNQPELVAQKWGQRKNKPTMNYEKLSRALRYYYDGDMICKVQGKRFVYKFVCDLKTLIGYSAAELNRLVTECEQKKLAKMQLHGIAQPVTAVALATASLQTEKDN
Outline: as §1

ERG = biological target: T4, ERG (Homo sapiens, UniProt P11308 1-479)
T4 sequence: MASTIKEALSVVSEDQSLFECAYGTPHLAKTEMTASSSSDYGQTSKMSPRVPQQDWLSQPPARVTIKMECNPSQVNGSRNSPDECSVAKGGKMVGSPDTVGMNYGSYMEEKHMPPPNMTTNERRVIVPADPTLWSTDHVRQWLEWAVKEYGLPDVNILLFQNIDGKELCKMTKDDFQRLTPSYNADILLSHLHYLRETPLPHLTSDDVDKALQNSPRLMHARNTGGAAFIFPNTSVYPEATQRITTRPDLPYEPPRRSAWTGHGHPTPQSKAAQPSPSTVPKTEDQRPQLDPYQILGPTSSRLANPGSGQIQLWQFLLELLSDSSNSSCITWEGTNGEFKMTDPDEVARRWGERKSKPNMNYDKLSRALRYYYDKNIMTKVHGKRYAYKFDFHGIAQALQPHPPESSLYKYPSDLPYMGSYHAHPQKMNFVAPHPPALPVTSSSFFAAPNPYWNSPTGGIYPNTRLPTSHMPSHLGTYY
Outline: as §1

ELF1 = ELF1 (Homo sapiens, UniProt P32519 1-619)
Sequence of ELF1 (P32519 whole entry): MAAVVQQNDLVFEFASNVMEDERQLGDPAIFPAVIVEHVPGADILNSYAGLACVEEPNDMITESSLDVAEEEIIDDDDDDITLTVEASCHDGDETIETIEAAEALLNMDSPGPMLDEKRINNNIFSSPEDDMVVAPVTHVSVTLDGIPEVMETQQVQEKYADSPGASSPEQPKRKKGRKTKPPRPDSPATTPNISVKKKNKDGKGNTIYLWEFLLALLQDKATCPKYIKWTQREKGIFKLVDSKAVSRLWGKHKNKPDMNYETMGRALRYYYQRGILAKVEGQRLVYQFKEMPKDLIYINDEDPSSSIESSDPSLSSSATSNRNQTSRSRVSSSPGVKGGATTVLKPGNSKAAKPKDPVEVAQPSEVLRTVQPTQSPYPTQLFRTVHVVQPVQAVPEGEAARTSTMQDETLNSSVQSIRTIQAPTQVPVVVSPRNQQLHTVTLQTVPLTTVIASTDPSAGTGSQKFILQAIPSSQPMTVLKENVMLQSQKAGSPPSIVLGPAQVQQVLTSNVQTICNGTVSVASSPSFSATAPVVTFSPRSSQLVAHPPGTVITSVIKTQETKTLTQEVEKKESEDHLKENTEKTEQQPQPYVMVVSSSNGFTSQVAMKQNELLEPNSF
Outline: as §1

EHF = biological target: T5, EHF (Homo sapiens, UniProt Q9NZC4 1-300)
T5 sequence: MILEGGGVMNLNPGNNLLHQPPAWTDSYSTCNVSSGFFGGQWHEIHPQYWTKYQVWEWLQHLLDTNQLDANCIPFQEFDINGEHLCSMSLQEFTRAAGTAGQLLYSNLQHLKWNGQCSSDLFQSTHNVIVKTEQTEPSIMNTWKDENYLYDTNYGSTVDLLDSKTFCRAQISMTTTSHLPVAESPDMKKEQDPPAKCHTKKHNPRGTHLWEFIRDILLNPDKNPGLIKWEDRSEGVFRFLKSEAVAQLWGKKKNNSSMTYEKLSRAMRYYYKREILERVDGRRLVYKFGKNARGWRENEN
Outline: as §1

SPI1 = SPI1 (Homo sapiens, UniProt P17947 1-270)
Outline: as §1

SPIB = SPIB (Homo sapiens, UniProt Q01892 1-262)
Sequence of SPIB (Q01892 whole entry): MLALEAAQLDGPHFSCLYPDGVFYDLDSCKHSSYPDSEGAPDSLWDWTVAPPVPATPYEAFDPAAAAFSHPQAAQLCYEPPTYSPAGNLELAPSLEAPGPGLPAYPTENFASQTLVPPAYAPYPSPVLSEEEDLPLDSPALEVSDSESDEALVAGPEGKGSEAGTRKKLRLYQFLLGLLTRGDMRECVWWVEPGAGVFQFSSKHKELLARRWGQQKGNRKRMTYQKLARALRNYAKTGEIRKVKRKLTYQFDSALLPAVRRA
Outline: as §1

FEV = biological target: T6, FEV (Homo sapiens, UniProt Q99581 1-238)
T6 sequence: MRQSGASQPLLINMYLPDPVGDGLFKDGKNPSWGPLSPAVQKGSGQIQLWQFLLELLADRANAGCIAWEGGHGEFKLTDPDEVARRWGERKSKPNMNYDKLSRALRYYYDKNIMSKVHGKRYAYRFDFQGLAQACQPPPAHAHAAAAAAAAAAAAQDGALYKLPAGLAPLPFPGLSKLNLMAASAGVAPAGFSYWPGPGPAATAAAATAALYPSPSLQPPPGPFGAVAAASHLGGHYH
Outline: as §1

Which results are given for GTGTCC?
binding signal (FLI1): 1.03 fold enrichment (6-mer frequency, TF over GST control); binding signal (ELK1): 1.07 fold enrichment (6-mer frequency, TF over GST control); binding signal (GABPA): 1.1 fold enrichment (6-mer frequency, TF over GST control); binding signal (ERG): 1.13 fold enrichment (6-mer frequency, TF over GST control); binding signal (ELF1): 1.1 fold enrichment (6-mer frequency, TF over GST control); binding signal (EHF): 1.08 fold enrichment (6-mer frequency, TF over GST control); binding signal (SPI1): 1.08 fold enrichment (6-mer frequency, TF over GST control); binding signal (SPIB): 1.13 fold enrichment (6-mer frequency, TF over GST control); binding signal (FEV): 1.1 fold enrichment (6-mer frequency, TF over GST control)
